{"source": "PubChem BioAssay (Tox21)", "note": "“And” between values parts separate entries of the source, which are not always exact repeats. Equal entries are not always repeated. Results filed as inconclusive are left out. Entries that show only a call come without a potency. Some structures have more than one record in an assay (separate samples or runs), and their calls can disagree. The source made the active and inactive calls. Calls come from the whole dose curve; as a rule, active = well fitted cell-killing curve with a large enough effect in the repeat runs; inconclusive = weak or mixed curves, or effect the other way; inactive = no such curve, though single readings can be large or run the other way. Potency is the fitted concentration of half-maximal effect."}
{"experiment": "qHTS assay to identify small molecule antagonists of the thyroid receptor (TR) signaling pathway - cell viability counter screen (AID 743064); note: nearly all actives have a fitted effect of over 50% in size", "settings": "GH3.TRE-Luc viability, CellTiter-Fluor, 24 h; series mostly up to 70.3 µM", "text": "National Center for Advancing Translational Sciences [NCATS]\nNIH Chemical Genomics Center [NCGC]\nU.S. Environmental Protection Agency [EPA]\nNational Institutes of Environmental Health Sciences [NIEHS]\nNational Toxicology Program [NTP]\nU.S. Food and Drug Administration [FDA]\nThyroid receptor (TR), a nuclear hormone receptor, plays an important role in development, proliferation, differentiation, metabolism, brain function, and cardiovascular system. […] To profile the Tox21 10K compound library in TR signaling, a cell-based GH3-TRE-Luc assay (GH3.TRE-Luc cell line, developed by the laboratory of Dr. Albertinka J. Murk, Wageningen University) was used to measure the inhibition of TR. GH3 (rat pituitary tumor) cells stably expressing a TR activity sensor consisting of two TR response elements and a luciferase reporter gene. The cytotoxicity of the Tox21 compound library against the GH3.TRE-Luc cell line was tested in parallel by measuring the cell viability using CellTiter-Fluor assay (Promega, Madison, WI) in the same wells.\nTox21 Assay Protocol Summary:\nGH3.TRE-Luc cells were dispensed at 1500 cells/4 uL/well into 1536-well white solid bottom plates using a Multidrop Combi dispenser (Thermo Fisher Scientific Inc., Waltham, MA). After the assay plates were incubated at 37 C for 4 hours, 23 nL of library compound or DMSO controls was transferred to the assay plates by a pintool station (Kalypsys, San Diego, CA), followed by addition of 1 ul of T3 (1 nM, final concentration in the wells) to stimulate TR transactivation. The assay plates were incubated at 37 C for 23.5 h, and then 1 uL of CellTiter-Fluor reagent (Promega, Madision, WI) of measuring cytotoxicity was added to each well using a Bioraptr Flying Reagent Dispenser (FRD) workstation (Beckman Coulter, Indianapolis, IN, USA). The plates were incubated at 37C and 5% CO2 for additional 30 min, and fluorescence intensity was measured by a ViewLux plate reader (PerkinElmer, Shelton, CT)."}
{"compound": "O=c1c2ccccc2[se]n1-c1ccccc1", "Potency": "23.7 µM (active)"}
{"compound": "C/C=C(\\CC)C(=O)NC(N)=O", "Potency": "inactive"}
{"compound": "C[C@]12CC[C@H]3[C@@H](CCC4=C(O)C(=O)CC[C@@H]43)[C@@H]1CC[C@@H]2OC(=O)CCC1CCCC1", "Potency": "inactive"}
{"compound": "O=C(O)CCCO", "Potency": "inactive"}
{"compound": "COc1ccc(OC)c(C[C@H](C)N)c1", "Potency": "inactive"}
{"compound": "COC(=O)[C@H]1[C@@H](OC(=O)c2ccccc2)C[C@@H]2CC[C@H]1N2C", "Potency": "inactive"}
{"compound": "CCC1(CC)C(=O)NC(=O)N(C)C1=O", "Potency": "inactive"}
{"compound": "NC(=O)CN1CC(O)CC1=O", "note": "(stereo not given)", "Potency": "inactive"}
{"compound": "Oc1cccc[c]1[Hg][Cl]", "Potency": "0.841 µM (active)"}
{"compound": "CN1CC[C@@]23CCCC[C@@H]2[C@@H]1Cc1ccc(O)cc13", "Potency": "inactive"}
{"compound": "CC(C)=CCN1CC[C@]2(C)c3cc(O)ccc3C[C@H]1[C@H]2C", "Potency": "inactive"}
{"compound": "[S]=[Sb](=[S])[S][Sb](=[S])=[S]", "Potency": "inactive"}
{"compound": "CN1[C@H]2CC[C@@H]1[C@@H](C(=O)O)[C@@H](OC(=O)c1ccccc1)C2", "Potency": "inactive"}
{"compound": "CCNC1(c2cccs2)CCCCC1=O", "note": "(stereo not given)", "Potency": "inactive"}
{"compound": "CN1[C@@H]2CC[C@H]1CC(OC1c3ccccc3CCc3ccccc31)C2", "note": "(stereo not given in full)", "Potency": "2.85 µM (active)"}
{"compound": "CCCCCc1cc(O)c2c(c1)OC(C)(C)[C@@H]1CCC(C)=C[C@@H]21", "Potency": "13.3 µM (active)"}
{"compound": "CC(=O)OCC(=O)[C@H]1CC[C@H]2[C@@H]3CC[C@H]4C[C@H](O)CC[C@]4(C)[C@H]3C(=O)C[C@]12C", "Potency": "inactive"}
{"compound": "O=C(O)/C=C/C(=O)O", "Potency": "inactive"}
{"compound": "CCC1(C)CC(=O)NC(=O)C1", "Potency": "inactive"}
{"compound": "CCCSc1cc(OC)c(CCN)cc1OC", "Potency": "29 µM (active)"}
{"compound": "CC(Cc1ccccc1)NC=O", "note": "(stereo not given)", "Potency": "inactive"}
{"compound": "COC(=O)[C@]12CCC(C)(C)C[C@H]1[C@H]1C(=O)C=C3[C@@]4(C)C=C(C#N)C(=O)C(C)(C)[C@@H]4CC[C@@]3(C)[C@]1(C)CC2", "Potency": "1.68 µM (active)"}
{"compound": "COc1ccc2c3c1O[C@H]1[C@@H](O)C=C[C@H]4[C@@H](C2)NCC[C@@]341", "Potency": "inactive"}
{"compound": "CN[C@@]1(c2ccccc2Cl)CCCCC1=O", "Potency": "inactive"}
{"compound": "CNC1(c2ccccc2Cl)CCCCC1=O", "note": "(stereo not given)", "Potency": "inactive"}
{"compound": "O=C1OC2(c3cc(Br)c(O)cc3Oc3c2cc(Br)c(O)[c]3[Hg])c2ccccc21", "note": "(stereo not given)", "Potency": "inactive"}
{"compound": "Cc1ccccc1-n1c(C)nc2ccccc2c1=O", "Potency": "inactive and 24.1 µM (active)"}
{"compound": "COc1ccc2c(c1)C13CCCC[C@@H]1C(C2)N(C)CC3", "note": "(stereo not given in full)", "Potency": "inactive"}
{"compound": "COc1ccc2c3c1O[C@H]1C(=O)CC[C@H]4[C@@H](C2)N(C)CC[C@]314", "Potency": "inactive"}
{"compound": "COc1ccc(OC)c([C@@H](O)[C@H](C)N)c1", "Potency": "inactive"}
{"compound": "C[C@@H](N)C(=O)c1ccccc1", "Potency": "inactive"}
{"compound": "Cc1cccc(C(C)c2cnc[nH]2)c1C", "note": "(stereo not given)", "Potency": "inactive"}
{"compound": "C[C@@H](Cc1ccccc1)N(C)C", "Potency": "inactive"}
{"compound": "CNc1ccc(C(=O)CC(O)CCC(C)C2OC(=O)CC(O)CC(=O)CC(O)CC(O)CC(O)CC(O)CC3(O)CC(O)C(C(=O)OC)C(CC(O[C@@H]4O[C@H](C)[C@@H](O)[C@H](N)[C@@H]4O)/C=C/C=C/C=C/C=C/C=C/C=C/C=C/C2C)O3)cc1", "note": "(stereo not given in full)", "Potency": "inactive"}
{"compound": "C=CCC1(C(C)CCC)C(=O)N=C(S)NC1=O", "note": "(stereo not given)", "Potency": "inactive"}
{"compound": "C1CN(P2(N3CC3)=NP(N3CC3)(N3CC3)=NP(N3CC3)(N3CC3)=N2)CCO1", "note": "(stereo not given)", "Potency": "inactive"}
{"compound": "CCC(N)Cc1c[nH]c2ccccc12", "note": "(stereo not given)", "Potency": "inactive"}
{"compound": "CC(N)Cc1ccc(O)cc1", "note": "(stereo not given)", "Potency": "inactive"}
{"compound": "CCN(CC)/[N+]([O-])=N/O", "Potency": "inactive"}
{"compound": "O[C@H]1[C@H]2[C@H](O)CCCN2C[C@H]1O", "Potency": "inactive"}
